Measurements: PubChem BioAssay AID720648 (The Scripps Research Institute Molecular Screening Center, 2013)
In all, about 370,000 compounds went through this assay and about 3,100 (0.84%) were called active. The list comes from a sample in which actives are over-represented; it also holds similar structures and randomly drawn compounds. Unmarked numbers belong to inactive results.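 How the source made its calls: active means inhibition above the mean of compounds lying between control limits plus 3 SD, set per campaign (cut at about 8.5% in these data); inactive means the rest.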

target: Disintegrin and metalloproteinase domain-containing protein 17 (Homo sapiens) (UniProt P78536); test: inhibition of ADAM17 peptide cleavage – biochemical, QFRET, primary screen (AID 720648); settings: recombinant ADAM17, EDANS/DABCYL FRET peptide cleavage; at 6.95 µM; active compounds read high;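 further: 0% = DMSO-only wells as the low control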
Sequence (P78536 215-824 limits assumed): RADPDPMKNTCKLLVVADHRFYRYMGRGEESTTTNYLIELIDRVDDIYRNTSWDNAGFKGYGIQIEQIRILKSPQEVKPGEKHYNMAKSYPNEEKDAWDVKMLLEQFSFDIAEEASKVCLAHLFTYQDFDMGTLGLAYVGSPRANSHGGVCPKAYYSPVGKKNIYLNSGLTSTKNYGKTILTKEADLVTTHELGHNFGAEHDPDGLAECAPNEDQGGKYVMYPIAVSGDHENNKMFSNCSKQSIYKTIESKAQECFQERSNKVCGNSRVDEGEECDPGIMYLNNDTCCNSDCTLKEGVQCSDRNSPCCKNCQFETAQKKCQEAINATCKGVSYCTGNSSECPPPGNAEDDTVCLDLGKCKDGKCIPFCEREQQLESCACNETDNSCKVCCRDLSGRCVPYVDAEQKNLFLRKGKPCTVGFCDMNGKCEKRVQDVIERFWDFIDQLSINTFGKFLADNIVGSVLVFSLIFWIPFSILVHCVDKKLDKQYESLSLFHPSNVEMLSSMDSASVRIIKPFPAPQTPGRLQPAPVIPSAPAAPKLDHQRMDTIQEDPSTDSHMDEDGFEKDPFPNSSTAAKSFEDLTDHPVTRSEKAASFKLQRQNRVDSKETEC

SMILES | inhibition
CN(C)C(=O)Oc1ccc2c(c1)O/C(=C\c1ccccc1)C2=O | -16.6%
Cn1cc(C(=O)OCC(=O)N2CCCC2)c2ccccc21 | 1.16%
O=C1NC(=O)C(C/C=C/c2ccccc2)C(=O)N1 | -2.76%
O=C1C2(Cl)C3(Cl)C4(Cl)C(Cl)(Cl)C5(Cl)C3(Cl)C1(Cl)C5(Cl)C24Cl (stereo not given) | 11.4% (active)
COC(=O)C1=C(c2cccc(OCc3ccccc3)c2)C[C@@H]2CC[C@H]1N2C(=O)NCc1ccc(Br)cc1 | 7.72%
CCOP(=O)(OCC)C(NC(=O)NC)C(N)=O (stereo not given) | -4.24%
CCN1CCN(c2ccc([N+](=O)[O-])cc2C#N)CC1 | -2.11%
COC(=O)C1=C(c2ccc(-c3ccccc3)c(F)c2)C[C@@H]2CC[C@H]1N2C(=O)NCc1ccc(F)cc1 | 16.6% (active)
CCOC(=O)CC(SP1(=S)OCC2(CCCCO2)C(C2CCCCO2)O1)C(=O)OCC (stereo not given) | 12.4% (active)
Cc1ccc(C(C)C)c(OCC(=O)N2CCN(CC(=O)N3CCOCC3)CC2)c1 | 1.57%
CO[C@H]([C@H](C)/C=C/N(C)C=O)[C@@H](C)C(=O)CC[C@H](C)[C@H](O)[C@H](C)[C@H]1OC(=O)/C=C/C(C)=C/[C@H](O)[C@H](OC)C[C@@H]2C=CC[C@@H](C[C@H](OC)[C@@]3(CO3)[C@@H](OC)C[C@@H](OC)[C@@H]1C)O2 | -1.19%
Cc1nc2ccccc2c(=O)n1-c1ccc(Cl)cc1Cl | 0.07%
CNC(=O)Nc1ccc(C(O)(C(=O)OC)C(F)(F)F)cc1 (stereo not given) | -0.16%
CC(=O)NCC1=C(c2ccc3ccccc3c2)C[C@@H]2CC[C@H]1N2Cc1ccco1 | 1.8%
COC(=O)C1=C(c2ccc(F)cc2OCc2ccccc2)C[C@@H]2CC[C@H]1N2C(=O)NCc1ccc(Cl)cc1 | 3.55%
